We go through 40 compounds from PubChem BioAssay (NCATS).

Records with an inconclusive call do not appear. Active and inactive are the calls of the source. Calls follow the shape of the dose curve; as a rule, active = well fitted inhibition curve with a large enough effect; inconclusive = small, poorly fitted or top-dose-only effect; inactive = no such curve, though single readings can be large or run the other way.

This experiment can be described thus: qHTS assay for measurement of the activity of small molecule inhibitors on Zika virus induced Caspase-3 activity in human iPSC derived neural progenitor cells (hNPCs) (AID 1224857). Also: nearly all actives have a fitted effect of over 65% in size. As to conditions: hNPCs ZIKV-induced caspase-3/7, Caspase-Glo luminescence, 6 h; series mostly up to 45.7 µM. The source says:
National Center for Advancing Translational Sciences [NCATS]
Johns Hopkins University School of Medicine
Increase in the Caspase-3 activity indicates an activation of apoptosis cell death pathway caused by Zika virus infection in certain types of neuronal cells including human neural progenitor cells (hNPCs), astrocytes, and astrocytoma cell line (SNB-19). This cell-based caspase-3 activity assay measures the increased caspase-3 activity in the human iPSC derived neural progenitor cells (hNPCs) after a 6-hour Zika virus infection with a luminescence readout. A decrease in the luminescence signal in this assay by small molecule treatment indicates an inhibitory effect of that small molecule on the Zika virus induced caspase-3 activity that may correlate with its effect on reduction of Zika virus caused cell death.
The medium for hNPCs consists of DMEM/F12, N2 supplement (ThermoFisher, Cat.# 17502048), NEAA (ThermoFisher, Cat. # 11140050), 2 ug/ml heparin, 2 uM cyclopamine, and B27 (ThermoFisher, Cat. # 17504044). A Caspase-Glo 3/7 assay kit (catalog number G8092; Promega, Madison, WI) was used to detect caspase-3 activity induced by Zika virus infection in human cells. The reagent mixture was reconstituted as described in the protocol from the manufacturer. Polystyrene tissue culture treated and PDL coated white plates were obtained from Greiner Bio-One (Monroe, NC). Cells were seeded in 384- or 1536-well assay plates and cultured at 37 C with 5% CO2 for 16 to 20 hours. The typical cell seeding density in the 1536-well plate assay is 350 cells/well in 3 ul medium for hNPCs in tissue culture treated plates. Compounds were added to cells and incubated for one hour before addition of ZIKV solution to cells (2 FFU/cell). After incubation at 37 C with 5% CO2 for 6 hours, the reagent mixture of Caspase-Glo 3/7 assay kit was added to each well, followed by incubation at room temperature for 30 minutes. The luminescence intensity of the assay plates was measured using a ViewLux plate reader (PerkinElmer). Data were normalized by using the cell-containing wells without ZIKV as a negative control (0% induction of caspase 3/7 activity) and wells containing ZIKV infected cells (Caspase-3 activity induced) as a positive control (100% induction of caspase 3 activity). The percentage inhibitions of the increased Caspase-3 activity by small molecule inhibitors were then calculated.
A general note: In qHTS, concentration-response curves come from the screen itself.
On to `CNCCCN1c2ccccc2CCc2ccccc21`, for which the call was inactive.

Regarding `NCCCNCCSP(=O)(O)O`, the outcome was inactive.

For the compound `CCN(CC)CCCN(c1ccccc1)C1Cc2ccccc2C1`, the result was inactive.

As to `Cc1nc2sccn2c(=O)c1CCN1CCC(=C(c2ccc(F)cc2)c2ccc(F)cc2)CC1`, the outcome was inactive.

As for `CC(C)NCC(O)c1cc(O)cc(O)c1` (stereo not given), the compound was called inactive.

For the compound `Nc1ncn([C@@H]2O[C@H](CO)[C@@H](O)[C@H]2O)c(=O)n1`, the outcome was inactive.

Turning to `CCN1CCC[C@H]1CNC(=O)c1c(O)c(Cl)cc(Cl)c1OC`, the compound was classed as inactive.

For `Cc1cccc(C)c1NC(=O)C(C)N` (stereo not given), the call was inactive.

For the compound `CN(C)CCN(Cc1cccs1)c1ccccn1`, the compound was classed as inactive.

With `CC[N+](C)(C)c1cccc(O)c1`, the outcome was inactive.

For `CCCN1C[C@H](CSC)C[C@@H]2c3cccc4[nH]cc(c34)C[C@H]21`, the compound was classed as inactive.

As to `CCn1ccnc1CC1COc2ccccc2O1` (stereo not given), the result was inactive.

On to `CCc1cccc(N(C)C(N)=Nc2cccc3ccccc23)c1`, for which the outcome was inactive.

`N[C@@H](COP(=O)(O)O)C(=O)O`: the call was inactive.

On to `CCCC(C(=O)OCCN(CC)CC)(c1ccccc1)c1ccccc1`, for which the outcome was inactive.

As to `c1cnc(N2CCN(Cc3ccc4c(c3)OCO4)CC2)nc1`, the compound was classed as inactive.

As for `OCCN1CCN(CCCN2c3ccccc3C=Cc3ccccc32)CC1`, the compound was called inactive.

For the compound `C[C@]12CCC(=O)C=C1CC[C@@H]1[C@@H]2C(=O)C[C@@]2(C)[C@H]1CC[C@]2(O)C(=O)CO`, the compound was called inactive.

Regarding `CN1C[C@H](C(=O)N[C@]2(C)O[C@@]3(O)[C@@H]4CCCN4C(=O)[C@H](Cc4ccccc4)N3C2=O)C[C@@H]2c3cccc4[nH]cc(c34)C[C@H]21`, the result was inactive.

As for `CCC(=O)c1ccc2c(c1)N(CCCN(C)C)c1ccccc1S2`, the compound was classed as inactive.

Consider `NC1=NCC2c3ccccc3Cc3ccccc3N12` (stereo not given), for which the call was inactive.

Consider `CCN1CCc2nc(N)oc2CC1`, for which the result was inactive.

Consider `COCC(=O)O[C@]1(CCN(C)CCCc2nc3ccccc3[nH]2)CCc2cc(F)ccc2[C@@H]1C(C)C`, for which the outcome was inactive.

For `Cc1nnc(SCC2=C(C(=O)O)N3C(=O)[C@@H](NC(=O)Cn4cnnn4)[C@H]3SC2)s1`, the outcome was inactive.

Take `Nc1c2c(nc3ccccc13)CCCC2O` (stereo not given): the compound was called inactive.

On to `CN(C(=O)CCCOc1ccc2[nH]c(=O)ccc2c1)C1CCCCC1`, for which the outcome was inactive.

`Fc1ccc(C(c2ccc(F)cc2)N2CCN(C/C=C/c3ccccc3)CC2)cc1`: the outcome was inactive.

On to `COc1cc2c(cc1OC)-c1cc(=Nc3c(C)cc(C)cc3C)n(C)c(=O)n1CC2`, for which the outcome was inactive.

As for `CC(C)COCC(CN(Cc1ccccc1)c1ccccc1)N1CCCC1` (stereo not given), the call was inactive.

As to `CN1C(=O)CC[C@H]1c1cccnc1`, the call was inactive.

In the case of `CCn1nc(C(=O)O)c(=O)c2cc3c(cc21)OCO3`, the call was inactive.

For `NC/C=C/C(=O)O`, the outcome was inactive.

On to `CO[C@@]1(NC(=O)CSCC#N)C(=O)N2C(C(=O)O)=C(CSc3nnnn3C)CS[C@@H]21`, for which the call was inactive.

On to `CC(=O)Oc1cc(C(C)C)c(OCCN(C)C)cc1C`, for which the compound was classed as inactive.

As to `COc1cc(C(=O)OCCCN2CCCN(CCCOC(=O)c3cc(OC)c(OC)c(OC)c3)CC2)cc(OC)c1OC`, the compound was classed as inactive.

As for `CCN(CC)CCNC(=O)c1cc(S(C)(=O)=O)ccc1OC`, the outcome was inactive.

Regarding `CC(C(=O)O)c1ccc(CC2CCCC2=O)cc1` (stereo not given), the compound was called inactive.

On to `C[N+](C)(C)CCCCCCCCCC[N+](C)(C)C`, for which the compound was called inactive.

For `CNC1(C)C2CCC(C2)C1(C)C` (stereo not given), the compound was classed as inactive.

`COc1ccc([C@@H]2Sc3ccccc3N(CCN(C)C)C(=O)[C@@H]2OC(C)=O)cc1`: the call was inactive.
